Experimental findings from PubChem BioAssay (NCI) are described below.

Compounds without any hit were thinned out: in the full panel of roughly 83,000, 20% have a hit.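 Compound tested at a single concentration for 48 hours in 96-well plates; a percent growth value below 10 was scored as active.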 A number with no mark means an inactive call. Activity calls are given as the source filed them.

What all share (assay): NCI-60 one-dose screen, 48 h (100 = growth as untreated, 0 = no growth, -100 = all killed)
In one assay the test system is HCT-15 colon. The note with it: 10 µM unless noted.
A further assay relates to HT29 colon. The note with it: 10 µM unless noted.
In a further assay the test system is SNB-75 CNS. The note with it: 10 µM unless noted.
For the next assay, the system named is SNB-19 CNS. As to conditions: 10 µM unless noted.
The subject of the next assay is U251 CNS. As to conditions: 10 µM unless noted.
In a further assay the test system is PC-3 prostate. The note with it: 10 µM unless noted.
The test system of another assay is SK-MEL-5 melanoma. As to conditions: 10 µM unless noted.
For another assay, the system named is UACC-62 melanoma. As to conditions: 10 µM unless noted.
The next assay has as its system LOX IMVI melanoma. The note with it: 10 µM unless noted.
For the next assay, the system named is SK-MEL-28 melanoma. As to conditions: 10 µM unless noted.
Another assay deals with SK-MEL-2 melanoma. As to conditions: 10 µM unless noted.
The next assay concerns SN12C renal. The note with it: 10 µM unless noted.
A further assay concerns UO-31 renal. As to conditions: 10 µM unless noted.
In the next assay the test system is TK-10 renal. The note with it: 10 µM unless noted.
A further assay deals with ACHN renal. As to conditions: 10 µM unless noted.
For a further assay, the system named is CAKI-1 renal. As to conditions: 10 µM unless noted.
The test system of a further assay is A498 renal. As to conditions: 10 µM unless noted.
The next assay concerns MOLT-4 leukemia. The note with it: 10 µM unless noted.
The test system of the next assay is CCRF-CEM leukemia. The note with it: 10 µM.

Turning to `CCCCCCCCCCCCOC(=N)N(C)C`, the growth in the assay on HCT-15 colon is 96.7%; in the assay with HT29 colon, 102%; in the assay with SNB-75 CNS it was 85.8%; with SNB-19 CNS, 96.1%; with U251 CNS it was 94.8%; in the assay on PC-3 prostate, 91.4%. For the same compound, the growth in the assay on SK-MEL-5 melanoma was 109%; in the assay on UACC-62 melanoma, 93.9%; in the assay on LOX IMVI melanoma, 74.2%; in the assay on SK-MEL-28 melanoma, 106%; with SK-MEL-2 melanoma it was 95.8%; in the assay with SN12C renal it was 101%. Moreover, the growth is 91% in the assay on UO-31 renal; 94% in the assay on TK-10 renal; 93.6% in the assay on ACHN renal; 80.7% with CAKI-1 renal; 103% in the assay on A498 renal; 93.5% in the assay on MOLT-4 leukemia.
As for `CC(=O)c1ccc2c(c1)c1ccccc1n2C`, the growth is 102% in the assay on HCT-15 colon; 91.1% in the assay on HT29 colon; 82.5% with SNB-75 CNS; 90.8% in the assay with SNB-19 CNS; 94.8% with U251 CNS; 89.2% in the assay with PC-3 prostate. In addition, the growth in the assay with SK-MEL-5 melanoma was 103%; in the assay with UACC-62 melanoma it was 83.2%; in the assay on LOX IMVI melanoma, 97.1%; in the assay on SK-MEL-28 melanoma, 107%; in the assay with SK-MEL-2 melanoma it was 98.4%; with SN12C renal it was 92.1%. For the same compound, the growth in the assay on UO-31 renal was 60.8%; with TK-10 renal, 108%; in the assay on ACHN renal, 110%; in the assay on CAKI-1 renal, 73.5%; in the assay on A498 renal it was -85.3% (active); with CCRF-CEM leukemia, 70.6%. Besides, in the assay on MOLT-4 leukemia, the growth is 82%.
On to `CCCCN(CCCC)c1ccc(C(=O)O)cc1`, for which the growth with HCT-15 colon was 97.3%; with HT29 colon, 108%; in the assay with SNB-75 CNS it was 83.2%; with SNB-19 CNS it was 84.8%; in the assay with U251 CNS, 100%; in the assay with PC-3 prostate, 102%. Further, the growth with SK-MEL-5 melanoma is 100%; with UACC-62 melanoma it was 103%; in the assay on LOX IMVI melanoma, 99.4%; with SK-MEL-28 melanoma, 107%; with SK-MEL-2 melanoma it was 83.5%; in the assay with SN12C renal, 97.9%. Besides, the growth in the assay on UO-31 renal was 82.9%; in the assay with TK-10 renal, 86.3%; in the assay with ACHN renal, 105%; in the assay on CAKI-1 renal it was 103%; in the assay with A498 renal, 98.2%; in the assay on MOLT-4 leukemia it was 99%.
Regarding `CC#Cc1nc(Nc2cc(C)[nH]n2)c2ccccc2n1`, the growth was -0.521% [100 µM] (active) in the assay on HCT-15 colon; 2.45% [100 µM] (active) in the assay on HT29 colon; -14.3% [100 µM] (active) in the assay on SNB-75 CNS; 43% [100 µM] in the assay on SNB-19 CNS; -25.5% [100 µM] (active) in the assay with U251 CNS; -28.8% [100 µM] (active) with PC-3 prostate. In addition, the growth in the assay with SK-MEL-5 melanoma was -71.9% [100 µM] (active); in the assay on UACC-62 melanoma, -84.1% [100 µM] (active); in the assay with LOX IMVI melanoma it was -58.5% [100 µM] (active); with SK-MEL-28 melanoma it was 40.5% [100 µM]; in the assay with SK-MEL-2 melanoma it was -51.2% [100 µM] (active); with SN12C renal it was -0.924% [100 µM] (active). Moreover, the growth is -6.22% [100 µM] (active) in the assay with UO-31 renal; 3.15% [100 µM] (active) in the assay on TK-10 renal; 3.22% [100 µM] (active) in the assay on ACHN renal; -33.2% [100 µM] (active) in the assay on CAKI-1 renal; -94% [100 µM] (active) in the assay with A498 renal; -43.3% [100 µM] (active) in the assay on MOLT-4 leukemia.
Take `O=C(CCl)NC1c2ccccc2Oc2ccccc21`: the growth was 50.8% in the assay with HCT-15 colon; 80.5% with HT29 colon; 74.5% with SNB-75 CNS; 94.3% in the assay on SNB-19 CNS; 47.7% in the assay on U251 CNS; 80.7% in the assay on PC-3 prostate. Moreover, the growth in the assay with SK-MEL-5 melanoma is 73.8%; in the assay on UACC-62 melanoma, 68.1%; in the assay with LOX IMVI melanoma, -1.57% (active); with SK-MEL-28 melanoma it was 92%; in the assay on SK-MEL-2 melanoma it was 63%; in the assay with SN12C renal, 81.1%. Also, the growth was 92.1% in the assay on UO-31 renal; 84.4% in the assay on TK-10 renal; 72.4% with ACHN renal; 64.6% in the assay on CAKI-1 renal; 97.3% with A498 renal; 62.6% in the assay with MOLT-4 leukemia.
Turning to `CNc1nc2ncn(C)c2c(=O)[nH]1`, the growth with HCT-15 colon was 74%; in the assay with HT29 colon, 98%; in the assay on SNB-75 CNS, 81.3%; in the assay with SNB-19 CNS, 113%; in the assay on U251 CNS, 97.3%; in the assay with PC-3 prostate, 100%. Moreover, the growth is 101% in the assay with SK-MEL-5 melanoma; 78.3% with UACC-62 melanoma; 71.6% with LOX IMVI melanoma; 103% in the assay with SK-MEL-28 melanoma; 94.3% in the assay on SK-MEL-2 melanoma; 92% in the assay on SN12C renal. The growth with UO-31 renal is 83.3%; with TK-10 renal, 84.1%; in the assay on ACHN renal it was 71.5%; in the assay with CAKI-1 renal, 84.1%; in the assay with A498 renal, 96.4%; in the assay on MOLT-4 leukemia, 94.8%.
For the compound `O=C1C=C(OCC=C(C(F)(F)F)C(F)(F)F)c2ccccc2C1=O`, the growth with HCT-15 colon is 11%; in the assay on HT29 colon, 6.37% (active); with SNB-75 CNS, 66.6%; with SNB-19 CNS, 61%; with U251 CNS, 39.7%; with PC-3 prostate, -19% (active). In addition, the growth with SK-MEL-5 melanoma was 33.5%; with UACC-62 melanoma, 63.7%; with LOX IMVI melanoma it was -62.4% (active); with SK-MEL-28 melanoma, -17.5% (active); with SK-MEL-2 melanoma, 12.4%; in the assay with SN12C renal it was -15.1% (active). Moreover, the growth in the assay on UO-31 renal is 49.9%; with TK-10 renal it was 53.5%; in the assay with ACHN renal, 1.45% (active); in the assay on CAKI-1 renal, 4.75% (active); in the assay with A498 renal, 80.9%; with CCRF-CEM leukemia it was -33.9% (active). The growth with MOLT-4 leukemia is -36.9% (active).
On to `O=C1C(Br)=CC2C1C1C3CCC3C2(Br)C12OCCO2` (configuration not stated), for which the growth in the assay with HCT-15 colon was 19%; in the assay on HT29 colon, 8.84% (active); with SNB-75 CNS it was 56.3%; with SNB-19 CNS, 81%; with U251 CNS it was 35.3%; in the assay with PC-3 prostate, 32%. Also, the growth in the assay on SK-MEL-5 melanoma is 67.3%; in the assay on UACC-62 melanoma, 54.9%; in the assay on LOX IMVI melanoma, 8.55% (active); with SK-MEL-28 melanoma, 55.7%; in the assay on SK-MEL-2 melanoma, 21.7%; in the assay with SN12C renal, 41.8%. For the same compound, the growth in the assay with UO-31 renal is 62%; with TK-10 renal it was 28.8%; in the assay on ACHN renal, 32.5%; in the assay with CAKI-1 renal it was -19.3% (active); in the assay with A498 renal it was 52.4%; in the assay with CCRF-CEM leukemia, -3.12% (active). Further, the growth in the assay on MOLT-4 leukemia is 15.7%.
